High-throughput results deposited in PubChem BioAssay by National Center for Advancing Translational Sciences (NCATS).
GLS inhibitor – glutaminase GLS (human) inhibition; AID 624170; Potency, µM (series often up to 45.5 µM), for inactives: top-dose activity change, negative = inhibition, hits mostly inhibitors; GLS enzymatic activity, qHTS titration; O94925; 410,000 tested, 0.21% active; note: % is set by controls: 0 for no effect and ±100 for the full control effect
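hKGA in 45 mM KH2PO4 pH 8.2, 0.02% Tween-20 with pin-transferred compounds; 1 mM L-glutamine (stock) plus glutamate oxidase/HRP/Amplex Red coupling added. Fluorescence read initially and after 30 min at RT.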
HP1b binding inh – HP1-beta chromodomain-methylated histone interaction inhibition | P83916 | AlphaScreen HP1-beta / biotin-H3K9me3 peptide binding | Potency, µM (highest dose often 114 µM), without a hit: at the highest dose activity change, negative = inhibition, usual class: inhibitors | 390,000 tested, 0.56% active; note: nearly all actives have a fitted effect of over 70% in size
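HP1-beta protein (50 nM final) preincubated 30 min at room temperature with biotinylated H3(1-18)K9me3 peptide (50 nM) in PBS pH 7.4, 0.01% Tween-20, then compound added for 30 min. AlphaScreen streptavidin donor/nickel chelate acceptor beads (10 ug/mL final), 30 min dark, luminescence read.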
BAZ2B inh – blocks human BAZ2B; AlphaScreen BAZ2B-H3K14Ac peptide displacement; 360,000 tested, 4.4% active; Potency, µM (series often up to 114 µM), for the others: at the top dose activity change, negative = inhibition, actives largely listed as inhibitors; Q9UIF8; note: % is set by controls: 0 for no effect and ±100 for the full control effect; nearly all actives have a fitted effect of over 60% in size
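BAZ2B 50 nM plus b-H3(5-23)K14Ac 50 nM, PBS pH 7.4/0.01% Tween-20, 30 min RT; compound added (max 110 uM), 30 min RT; streptavidin donor/Ni-chelate acceptor beads 10 ug/mL final, 20 min dark; AlphaScreen read.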
JMJD2A Tudor inh – JMJD2A Tudor domain (human) inhibition. AlphaScreen JMJD2A-Tudor / H3K4me3 peptide binding. AID 504339. Potency, µM (series often up to 114 µM), without a hit: top-dose activity change, negative = inhibition, usual class: inhibitors. 390,000 tested, 4.4% active; note: % is set by controls: 0 for no effect and ±100 for the full control effect; nearly all actives have a fitted effect of over 50% in size
G9a block – G9a (human) methyltransferase inhibition | G9a H3K9 monomethylation, AlphaScreen, 2 h | Potency, µM (top dose mostly 102 µM), without a hit: at the top dose activity, negative = inhibition, hits mostly inhibitors | Q96KQ7 | 350,000 tested, 8.8% active | AID 504332; note: % is set by controls: 0 for no effect and ±100 for the full control effect; nearly all actives have a fitted effect of over 75% in size
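G9a (20 nM) preincubated 15 min RT with compounds, then 500 nM biotinylated H3K9 peptide and 20 uM SAM added; 2 h RT reaction. Monomethyl-H3K9 product detected by AlphaScreen with anti-H3K9me1 antibody, streptavidin donor and anti-rabbit IgG acceptor beads.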
* hit, by the source's call; [ ] = remark or other dose. Shown are actives, neighbours in structure and some others; about 10% of the full set was active somewhere. Calls come from the whole dose curve; as a rule, active = well fitted curve in the direction sought with a large enough effect; inconclusive = small, poorly fitted or top-dose-only effect, or another doubt; inactive = no such curve, though single readings can be large; an effect the other way counts as inactive or inconclusive. Potency is the fitted concentration of half-maximal effect.

`C=C1C2=C(C(=O)N1OC)[C@@H](O)[C@@](C)(O)[C@@H](CCCCC)O2` gave GLS inhibitor -4%.
For O=C(O)C1CC=CCC1C(=O)NNc1ccccc1 (centres undefined) the results were GLS inhibitor -14%, HP1b binding inh 5%, BAZ2B inh -11%, JMJD2A Tudor inh 10%[57.1 µM] and G9a block 14µM*.
For COc1cc2nc(=S)n3[nH]c(COc4ccccc4C)nc3c2cc1OC the results were GLS inhibitor -14%, HP1b binding inh 21%, BAZ2B inh 6%, JMJD2A Tudor inh -37% and G9a block -5%[59 µM].
Screening COc1ccc(C[C@@H]2c3cc(OC)c(OC)cc3CC[N@+]2(C)CCC(=O)OCCCCCOC(=O)CC[N@@+]2(C)CCc3cc(OC)c(OC)cc3[C@H]2Cc2ccc(OC)c(OC)c2)cc1OC returned GLS inhibitor 7%[20 µM] and G9a block 26%[21.5 µM].
Screening N#CC1=C(N)Nc2ncnn2C1c1ccc([N+](=O)[O-])cc1 (centres undefined) returned GLS inhibitor 11%, HP1b binding inh 68%, BAZ2B inh -16%, JMJD2A Tudor inh -12% and G9a block inconclusive.
Cn1cccc1Cc1nnc(SCC(=O)NC2CCCCC2)n1CCc1ccccc1 was read as GLS inhibitor -2%, HP1b binding inh 25%, BAZ2B inh -39%, JMJD2A Tudor inh inconclusive and G9a block 45µM*.
`COC(=O)c1c(NC(=O)Cc2coc3cc(C)ccc23)sc2c1CCCC2` gave GLS inhibitor 2%, HP1b binding inh 26%, BAZ2B inh -7%, JMJD2A Tudor inh -9% and G9a block 6%[59 µM].
Screening O=C(CCNC(=O)N1CC(=O)Nc2ccccc21)NCc1ccc(Cl)cc1 returned GLS inhibitor 1%.
Screening c1ccc(Cc2nnc3sc(-c4ccncc4)nn23)cc1 returned GLS inhibitor -14%, HP1b binding inh -26%, BAZ2B inh -3%, JMJD2A Tudor inh -12% and G9a block 3.5µM*.
N#Cc1nc(Nc2cc(F)cc(F)c2)c2ncn(CCO)c2n1 was read as JMJD2A Tudor inh -11%.
Screening N#CCCn1c(=O)c(-c2ccc(Cl)cc2)nc2cnc(N3CCNCC3)nc21 returned G9a block 1%[0.501 µM].
`CCN1C[C@@H]2[C@@H]3C(=O)N(C)C(=O)[C@@H]3[C@](Cc3ccccc3)(C1=O)N2C(=O)c1ccc(Br)cc1` gave GLS inhibitor 0%, HP1b binding inh 48% and JMJD2A Tudor inh 3%.
Screening O=c1nc(N/N=C/c2c[nH]c3ccccc23)cn[nH]1 returned GLS inhibitor 1%, HP1b binding inh 21%, BAZ2B inh -3% and JMJD2A Tudor inh -6%.
For Cc1cc(C)cc(C(=O)NC(CC(N)=O)c2ccc(N3CCN(c4ccccn4)CC3)c([N+](=O)[O-])c2)c1 (centres undefined) the results were GLS inhibitor -7%, HP1b binding inh 49%, BAZ2B inh -2%, JMJD2A Tudor inh -12% and G9a block 79µM*.
COc1ccc2c(c1)c1c(c(=O)n(-c3ccc(OC)c(OC)c3)c(=O)n1Cc1ccc(F)cc1)n2C was read as GLS inhibitor 2%, HP1b binding inh -2%, BAZ2B inh -3%, JMJD2A Tudor inh -9% and G9a block -3%[59 µM].
For Cc1ccc(C2C=C(c3ccccc3OC(F)F)Nc3ncnn32)cc1 (centres undefined) the results were GLS inhibitor 4%, HP1b binding inh 35%, BAZ2B inh -7%, JMJD2A Tudor inh -17% and G9a block inconclusive.
`COC(=O)c1sc(SC)c(S(=O)(=O)C(C)C)c1N/N=C(\C#N)C(=O)c1ccccc1` gave GLS inhibitor 26%, HP1b binding inh -14%, BAZ2B inh -29%, JMJD2A Tudor inh inconclusive and G9a block 45µM*.
`CCOC(=O)/C=C1\SCC(=O)N1CC(=O)NC(C)C` gave GLS inhibitor 1%, HP1b binding inh 9%, BAZ2B inh 7%, JMJD2A Tudor inh -6% and G9a block 3.5µM*.
Screening O=C(CCCSc1ccccc1)Nc1nc(-c2ccccn2)cs1 returned GLS inhibitor -4%, HP1b binding inh 16%, BAZ2B inh -1%, JMJD2A Tudor inh -27% and G9a block inconclusive.
`CCOc1ncccc1C(=O)OCC(=O)c1ccc(F)cc1` gave GLS inhibitor -18%, HP1b binding inh 8%, BAZ2B inh 11%, JMJD2A Tudor inh 20µM* and G9a block 33%.
Screening Cc1cc(C)n2nc(SCc3cccc(S(=O)(=O)N(C)C)c3)nc2n1 returned GLS inhibitor -9%, HP1b binding inh 38%, BAZ2B inh -13%, JMJD2A Tudor inh 0% and G9a block 45µM*.
